# From PubChem
# Only some compounds are listed: those with a hit (about 3.8% of all), similar ones and a draw of the others.
# HT1080 IDH1KD tx – toxicity to HT-1080 IDH1 knockdown cells (counter line). actives 2% (n = 360,000). HT-1080 IDH1 knockdown viability, ATP luminescence, 48 h. AID 686971. Potency, µM (series often up to 46.1 µM), for inactives: at the top dose activity, negative = toxicity, actives largely listed as cytotoxic;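 also: 0% = DMSO wells and -100% = cell-free medium wells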
#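 Knockdown cells (IDH1KD HT-1080) received compounds 2 h after plating at 750 cells/well and were kept 48 h at 37 °C in 5% FBS RPMI. A CellTiter-Glo luminescence read gave % activity for curve fitting.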
# TGFb inhibitor – TGF-b pathway inhibition; actives 1.2% (n = 410,000); AID 588855; Potency, µM (top dose mostly 46.1 µM), inactives show top-dose activity, negative = inhibition, hits mostly inhibitors; HepG2 CAGA-GFP TGF-b/SMAD3 reporter, GFP fluorescence, 18 h; TGF-beta stimulated, 500 pg/mL final; also: % is scaled to controls: 0 for no effect and ±100 for the full control effect; nearly all actives have a fitted effect of over 65% in size
#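 HEPG2 CAGA-GFP reporter cells (1000/well, DMEM with 1% FBS) received compounds, then recombinant TGF-beta at 500 pg/mL final for 18 hours at 37 degrees C. Per-cell GFP summed per well was normalised to unstimulated and stimulated DMSO controls before curve fitting.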
# HT1080NT lethal – kills 2HG-producing HT-1080-NT fibrosarcoma cells | actives 1.6% (n = 360,000) | HT-1080-NT fibrosarcoma viability, CellTiter-Glo ATP luminescence, 48 h | Potency, µM (top dose mostly 46.1 µM), inactives show at the highest dose activity, negative = less viability, usual class: cytotoxic | AID 686970;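 also: NT is the 2HG producing partner of a matched IDH1 knockdown line; 0% = DMSO-treated cells and -100% = media-only wells without cells; nearly all actives have a fitted effect of over 55% in size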
#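 750 cells/well, RPMI + 5% FBS; 2 h settle, compound pin-transfer, 48 h at 37 degrees C. CellTiter-Glo 10 min RT, luminescence. Normalized to DMSO and media-only wells.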
# ATXN viability – reduces viability in counter-screen for ATXN expression inhibitors. S2 cells (HEK-293 line with an ATXN2-luciferase reporter) viability, CellTiter-Fluor protease fluorescence, 24 h. Potency, µM (titrated, usually from 56.7 µM), most hits filed as cytotoxic. actives 0.49% (n = 400,000). AID 651635; also: nearly all actives have a fitted effect of over 40% in size
# HepG2 tox-1 – kills HepG2 cells in TGF-b inhibitor counter-screen | HepG2 CAGA-GFP viability, ATP luminescence, 18 h | Potency, µM (series often up to 46.1 µM), inactives show at the top dose activity change, negative = cytotoxicity, usual class: cytotoxic | actives 0.76% (n = 410,000)
#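 CellTiter-Glo luminescence gave cytotoxicity after 18 hours at 37 degrees C. The cells were HepG2 CAGA-GFP in 1% FBS DMEM, stimulated with 500 pg/mL TGF-beta after compound addition. %Activity was normalised to no-cell wells (complete cell-killing) and DMSO (no toxicity), and curves were fitted and classified.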
# ATXN2 expr inh – ATXN2 expression inhibition. HEK-293 ATXN2-luciferase reporter, luminescence, 24 h. Potency, µM (doses to about 57 µM), for the others: at the top dose activity change, negative = inhibition, usual class: inhibitors. actives 0.72% (n = 360,000). AID 1745845; also: % is scaled to controls: 0 for no effect and ±100 for the full control effect; nearly all actives have a fitted effect of over 55% in size
#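 qHTS (up to 57 uM final) was run with 24 h compound exposure of reporter cells at 37 °C. Each well was multiplexed: SteadyGlo luminescence measured ATXN2-luciferase expression after a fluorogenic Gly-Phe-AFC viability readout (25 uM final).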
# TGFb confirm – TGF-b pathway inhibition, cherry-pick retest | shares compounds with TGFb inhibitor | HepG2 CAGA-GFP TGF-b reporter, GFP fluorescence, 18 h; cells stimulated with TGF-beta, 500 pg/mL | Potency, µM (series often up to 46.1 µM), inactives show top-dose activity, negative = inhibition, usual class: inhibitors | actives 63% (n = 1,600) | AID 720534; also: % is scaled to controls: 0 for no effect and ±100 for the full control effect; nearly all actives have a fitted effect of over 65% in size
# HepG2 tox-2 – counter-screen for TGF-b inhibitors: cytotoxicity in HepG2 cells; HepG2 CAGA-GFP viability, ATP luminescence, 18 h; cells stimulated with TGF-beta, 500 pg/mL; AID 720535; actives 27% (n = 1,600); Potency, µM (top dose mostly 46.1 µM), for inactives: at the top dose activity, negative = cytotoxicity, most hits filed as inhibitors; shares compounds with TGFb inhibitor; also: % is scaled to controls: 0 for no effect and ±100 for the full control effect; nearly all actives have a fitted effect of over 70% in size
# CCL64 TGFb inh – blocks TGF-b signaling in CCL64 reporter cells | shares compounds with TGFb inhibitor | CCL64 CAGA-GFP reporter, TGF-b stimulated, GFP fluorescence, 18 h | Potency, µM (doses to about 46.1 µM), without a hit: at the top dose activity, negative = inhibition, most hits filed as inhibitors | actives 41% (n = 1,600) | AID 720536; also: nearly all actives have a fitted effect of over 65% in size
# COP TGFb inh – blocks TGF-b signaling in HepG2 COP reporter; Potency, µM (highest dose often 46.1 µM), without a hit: at the highest dose activity, negative = inhibition, most hits filed as inhibitors; HepG2 COP-GFP TGF-b reporter, GFP fluorescence, 18 h; cells stimulated by added recombinant TGF-beta; AID 720537; actives 3% (n = 1,600); shares compounds with TGFb inhibitor; also: nearly all actives have a fitted effect of over 70% in size
# * marks the source's active call; other numbers are inactive results; i = inactive; u = inconclusive; x = no result given. Calls follow the shape of the dose curve; as a rule, active = well fitted curve in the direction sought with a large enough effect; inconclusive = small, poorly fitted or top-dose-only effect, or another doubt; inactive = no such curve, though single readings can be large; an effect the other way counts as inactive or inconclusive. Potency is read from the fitted curve at half-maximal effect.
SMILES,HT1080 IDH1KD tx,TGFb inhibitor,HT1080NT lethal,ATXN viability,HepG2 tox-1,ATXN2 expr inh,TGFb confirm,HepG2 tox-2,CCL64 TGFb inh,COP TGFb inh
O=C(O)c1ccc(=O)[nH]c1,x,x,x,i,x,12.4%,x,x,x,x
CC1=CC(C)CC(C)OC(=O)CC(c2ccc(O)cc2)NC(=O)C(Cc2c(Br)[nH]c3ccccc23)N(C)C(=O)C(C)NC(=O)C(C)C1 (stereo not given),0.0517µM*,15.8µM*,1.3µM*,0.015µM*,-7.9%,u,u,u,0.259µM*,79.4%
CC1CC(C)(O)CC(C(O)CC2CC(=O)NC(=O)C2)C1=O (stereo not given),0.164µM*,0.316µM*,u,u,-2.9%,u,0.13µM*,u,0.259µM*,35.1%
CCN(CCCl)c1cc(CN(C)C)cc(NC(=O)c2ccc(C(=O)Nc3cc(CN(C)C)cc(N(CC)CCCl)c3)cc2)c1,2.91µM*,3.98µM*,7.31µM*,x,-103.8%,0.708µM*,1.03µM*,1.03µM*,1.03µM*,u
O=C(c1cn(Cc2ccccc2F)c2ncccc12)C(F)(F)F,-7.2%,u,-5.1%,i,-4.0%,-3.5%,u,-8.5%,-0.4%,-1.2%
CCCOc1ccc(CSc2nc3ccccc3[nH]2)cc1,11.2µM*,10µM*,u,u,-46.4%,3.9%,-14.6%,u,u,3.7%
Clc1ccc2c(c1)C(OC1CN3CCC1CC3)c1ccccc1CS2 (stereo not given),u,u,-25.5%,x,-110.6%,u,x,x,x,x
O=C(O)c1cccs1,x,5.3%,x,x,15.6%,x,x,x,x,x
CCn1cc(C(=O)NCCc2ccc(OC)c(OC)c2)c(=O)c2cc(S(=O)(=O)N(C)C3CCCCC3)ccc21,x,u,x,x,-5.2%,u,x,x,x,x
CC12CC[C@H]3[C@@H](CCC4(O)C[C@H](O)CCC34/C=N/NC(=O)Cc3ccccc3)C1(O)CCC2C1=CC(=O)OC1 (stereo not given in full),u,-23.4%,u,i,-41.0%,u,x,x,x,x
COc1cc2cc(C(=O)N3CC(COS(C)(=O)=O)c4ccc(O)cc43)[nH]c2c(OC)c1OC (stereo not given),0.13µM*,0.0891µM*,2.91µM*,0.336µM*,-91.9%,0.299µM*,0.0058µM*,0.0326µM*,0.0058µM*,42.4%
C[C@]12CCC3C(CC[C@H]4C[C@@H](O)CC[C@]34C)[C@H]1C=CC2=O (stereo not given in full),u,u,-17.1%,i,-6.9%,-25.9%,x,x,x,x
